This assay can be described thus: HBEC Cell Viability Secondary Assay for qHTS Assay for Epigenetic Modulators. The following applies: HBEC normal bronchial cells viability, ATP luminescence, 72 h. The source says:
NIH Molecular Libraries Screening Centers Network [MLSCN] NIH Chemical Genomics Center [NCGC] MLSCN Grant: 1 X01 MH079860-01 Assay Provider: Elisabeth D. Martinez, University of Texas SW Medical Center NCGC Assay Overview: This secondary assay characterizes selected actives identified in the qHTS of the Locus Derepression (LDR) assay (PubChem AID 1865). The LDR assay detects the derepression of a GFP reporter that is stably integrated in a region of the genome of murine c127i mammary cells that is presumably silenced. Compounds that cause derepression of the locus to express GFP are identified by enumerating GFP positive cells using a laser-scanning microplate cytometer. […] Cell viability was measured using a luminescence-based detection reagent that measures cellular ATP levels.
NCGC Assay Protocol Summary HBEC cells were seeded at 125 cells/5 uL/well in white, solid bottom, 1536 well plates (Greiner). […] Plates were incubated 72 hours at 37deg C and 5% CO2, then 3.5 uL/well CellTiter-Glo(R) (Promega) detection reagent was added, plates were incubated at ambient temperature for 10 minutes and luminescence was measured by a ViewLux (Perkin Elmer) reader. […] A quantitative high-throughput screen identifies potential epigenetic modulators of gene expression. […] A quantitative high-throughput screen identifies potential epigenetic modulators of gene expression. […]
On the technique in general: In qHTS, concentration-response curves come from the screen itself.

This is an account of results in PubChem BioAssay AID493066 (National Center for Advancing Translational Sciences (NCATS), 2011).

Results filed as inconclusive are left out. The source made the active and inactive calls. Calls come from the whole dose curve; as a rule, active = well fitted cell-killing curve with a large enough effect; inconclusive = small, poorly fitted or top-dose-only effect; inactive = flat fitted curve, though single readings scatter.

Turning to `O=C1NC(=O)N(CCc2ccc(F)cc2)C(=O)/C1=C/C=C/c1ccccc1`, the Potency is 7.91 µM (active).
The result for `COc1ccc(OC)c(N2C(=O)NC(=O)/C(=C\c3ccc([N+](=O)[O-])s3)C2=O)c1` reads 28.1 µM (active).
